Bioassay records from PubChem.
ERa coact pot: enhances coactivator binding to human estrogen receptor alpha | P03372 | TR-FRET ERalpha-LBD/SRC-Cy5 coactivator binding, 2 h; 100 = basal binding, no effect | coactivator binding (% of control), % at 25.6 µM | 86,000 compounds, 1.3% hits | AID 639; in the data active = activity above about 200%;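 note: binding measured in presence of low estradiol as agonist stimulus; 0% = peptide alone without receptor and 100% = receptor with peptide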
CD11b adhes inh: blocks human CD11b/CD18 adhesion to fibrinogen. 93,000 compounds, 0.54% hits. inhibition, % at 10 µM. K562 CD11b/CD18 adhesion to fibrinogen, ATPlite luminescence; Mn2+ added to activate the integrin. P05107+P11215. AID 1497;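 active = primary inhibition of 50% or more at 10 µM, then 40% or more on retest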
Target sequence (P05107 whole entry, looked up, other chains not shown): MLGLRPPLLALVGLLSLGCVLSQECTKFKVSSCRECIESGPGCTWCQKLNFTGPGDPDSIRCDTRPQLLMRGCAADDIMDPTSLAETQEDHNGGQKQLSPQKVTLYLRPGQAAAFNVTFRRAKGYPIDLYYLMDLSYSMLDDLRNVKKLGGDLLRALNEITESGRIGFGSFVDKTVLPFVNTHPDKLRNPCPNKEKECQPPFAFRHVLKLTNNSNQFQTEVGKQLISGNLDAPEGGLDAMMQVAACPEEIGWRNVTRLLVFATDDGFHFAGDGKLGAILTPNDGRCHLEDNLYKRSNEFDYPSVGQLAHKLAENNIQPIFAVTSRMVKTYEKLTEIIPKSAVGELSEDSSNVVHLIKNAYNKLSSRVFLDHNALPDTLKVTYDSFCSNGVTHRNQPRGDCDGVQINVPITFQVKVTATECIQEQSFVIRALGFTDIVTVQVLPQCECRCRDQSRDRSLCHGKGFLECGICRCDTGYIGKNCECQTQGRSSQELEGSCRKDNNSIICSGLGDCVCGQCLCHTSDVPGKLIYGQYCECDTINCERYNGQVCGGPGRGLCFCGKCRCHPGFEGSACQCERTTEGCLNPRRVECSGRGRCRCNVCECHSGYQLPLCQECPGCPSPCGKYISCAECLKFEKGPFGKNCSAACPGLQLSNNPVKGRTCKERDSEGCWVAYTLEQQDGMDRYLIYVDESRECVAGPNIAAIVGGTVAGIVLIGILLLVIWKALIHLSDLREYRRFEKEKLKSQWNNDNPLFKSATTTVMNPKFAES
ERa SRC1 inh: blocks coactivator binding to human estrogen receptor alpha | TR-FRET ER-alpha LBD / SRC-1 peptide, estradiol-bound | inhibition, % at 25.6 µM | 86,000 compounds, 1.7% hits | AID 629; in the data active = inhibition above about 50%;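 note: 0% = receptor plus peptide control and 100% = peptide only without receptor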
ERb coact inh: blocks coactivator binding to human estrogen receptor beta; Q92731; TR-FRET ER-beta LBD / SRC1-Cy5 peptide binding; receptor agonist-loaded with 1 µM estradiol; inhibition, % at 25.6 µM; 86,000 compounds, 1.3% hits;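 active = compounds whose percent inhibition of the receptor-coactivator binding signal exceeds about 50% in the single-dose screen, limit read from the data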;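 note: 0% = receptor plus peptide wells without compound and 100% = peptide-only wells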
CD11b adhes enh: CD11b/CD18-fibrinogen binding enhancement; P05107+P11215; K562 CD11b/CD18 adhesion to fibrinogen, ATPlite luminescence; activation, % at 10 µM; 93,000 compounds, 0.07% hits; AID 1499;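 active = 10 µM primary screen giving 50% or more activity, confirmed by 40% or more on retest at that dose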
* = called active by the depositor; · = no result given; [ ] = remark or other dose. Sampled rows, rich in hits. Any-hit rate of the full collection: about 3.1%.

SMILES	ERa coact pot	CD11b adhes inh	ERa SRC1 inh	ERb coact inh	CD11b adhes enh
CC(CCc1ccccc1)NC(=O)CN1CCN(Cc2ccc(Cl)cc2)C1=O (centres undefined)	110.2	9.6	1.2	-7.2	1.0
Cc1ccc(-n2nnnc2SCC(=O)Nc2ccc3c(c2)OCCO3)cc1C	124.1	·	19.6	2.5	·
O=S(=O)(C=C(c1ccccc1)c1ccccc1)c1ccccc1	·	5.5	·	·	2.6
C=CCOC(=O)C1=C(C)NC(SCC(=O)Nc2ccccc2)=C(C#N)C1c1ccco1 (centres undefined)	106.5	-4.7	-1.3	-9.7	9.8
Cc1ccc(C2C(/C=C3/SC(=S)NC3=O)=C(c3cccs3)Oc3ccccc32)cc1 (centres undefined)	47.2	78.0*	23.8	2.3	1.8
COC(=O)Oc1ccc(/C=N/NC(=O)CSCc2ccccc2Br)cc1OC	·	54.0*	·	·	-5.8
CC(C)Cn1c(N)c(C(=O)COC(=O)c2cc(-c3ccco3)nc3ccccc23)c(=O)n(C)c1=O	38.4	·	91.1*[fluorescence artefact?]	80.4*[fluorescence artefact?]	·
CC(C)CN(CCC(=O)O)CC(C)C	110.5	-13.8	-2.2	60.4*	-1.8
Cn1c(=O)oc2ccc(C(=O)CSc3nnnn3-c3ccccc3)cc21	283.6*[fluorescence artefact?]	-13.5	17.5	11.2	10.4
CCOC(=O)c1ccccc1-c1csc(NS(=O)(=O)c2ccc(Cl)cc2)n1	·	53.6*	·	·	-4.4
COC(=O)c1ccc(CSc2nc3c(cnn3-c3ccc(C)c(C)c3)c(=O)[nH]2)o1	129.1	·	79.9*	44.9	·
O=C(CCCSc1nnnn1-c1cccc2ccccc12)c1ccc(F)cc1	·	40.0	·	·	0.2
Cc1ccc(NC(=O)c2cc(-n3cnnc3)ccc2Cl)cc1	105.5	·	-11.0	-5.7	·
CCNC(=O)C1CC(=O)N(CC)C(=Nc2cc(Cl)c(O)c(Cl)c2)S1 (centres undefined)	94.1	0.8	3.1	7.8	1.3
Cc1ccc2oc(-c3cccc(NC(=O)c4cc(-n5cnnc5)ccc4Cl)c3)nc2c1	245.1*	·	26.4	36.3	·
C=CCn1c(SCC(=O)Nc2ccc(C(=O)OCC)cc2)nnc1-c1cccs1	755.1*[fluorescence artefact?]	0.9	-44.5	10.3	-2.2
COc1ccc2c(Cl)c(-c3nnc(SCC(N)=O)n3C)sc2c1	105.3	0.8	0.5	-0.1	4.2
CCCSc1nc2c(cnn2-c2ccc(C)c(C)c2)c(=O)[nH]1	244.1*[fluorescence artefact?]	-0.1	50.1*[fluorescence artefact?]	53.9*[fluorescence artefact?]	28.2
CCOC(=O)c1cnn(-c2nc(C)nc3sc4c(c23)CCC4)c1N	119.3	-6.8	20.5	6.2	-0.1
CC1(c2ccccc2)CC(C)(C)N2C(=O)C3(C(C#N)=C(N)Oc4cc(O)ccc43)c3cccc1c32 (centres undefined)	50.2	30.0	3.9	-4.3	-6.9
CCCCNS(=O)(=O)c1ccc2nc(SCC(=O)Nc3sccc3C#N)[nH]c2c1	86.0	102.2*	9.8	0.8	-8.5
Cc1nnc(NC(=O)c2cccc(S(=O)(=O)N3CCc4ccccc43)c2)s1	·	7.7	·	·	-2.5
CC(C)CC(=O)Nc1ccc(-c2cn3ccsc3n2)cc1	101.4	45.9	-8.6	-1.7	-1.8
O=C(CSc1cn(Cc2ccccc2)c2ccccc12)N1CCOCC1	108.7	-5.5	-5.5	16.1	1.5
CCC(=O)N1CCN(c2ccc(NC(=O)c3ccc(-c4ccccc4)cc3)cc2)CC1	96.6	-2.9	6.6	14.6	3.1
SMILES	ERa coact pot	CD11b adhes inh	ERa SRC1 inh	ERb coact inh	CD11b adhes enh
Cc1ccc(-c2noc(CCCOc3ccc(Cl)cc3Cl)n2)cc1	111.8	13.7	2.7	3.0	-1.6
O=C(Nc1ccc2oc(-c3ccc4ccccc4c3)nc2c1)c1ccc2c(c1)OCCO2	·	-9.8	·	·	26.7
Cc1cccc(NC(=O)C2CCCN(S(=O)(=O)c3cccc4nsnc34)C2)c1 (centres undefined)	230.0*[fluorescence artefact?]	16.3	23.3	51.0*[fluorescence artefact?]	-1.3
Cc1cc(NC(=O)c2oc3ccccc3c2C)ccc1-n1cnnn1	130.9	-8.0	65.2*[fluorescence artefact?]	50.4*[fluorescence artefact?]	2.2
CCOC(=O)c1c(NC(C)=O)sc2c1CCC(C=NCCCN(CC)CC)=C2Sc1ccccc1	94.5	·	-1.6	1.6	·
CCCSc1nc2c(cnn2-c2ccc(F)cc2)c(=O)[nH]1	·	0.6	·	·	6.0
CCS(=O)(=O)N1CCC(C(=O)N2CCc3ccccc3C2)CC1	245.1*[fluorescence artefact?]	0.0	8.5	-8.5	-4.8
O=C(Cc1cn2ccsc2n1)OCc1nc2ccccc2s1	36.9	-3.6	64.0*	63.6*[fluorescence artefact?]	1.8
O=C(CSc1nc2ccccc2[nH]1)N1CCN(S(=O)(=O)c2ccc(Cl)cc2)CC1	96.8	-26.7	-1.9	-3.5	-1.9
O=C(Oc1ccc2c(c1)OCC2=O)c1ccccc1	86.0	-1.1	44.0	55.1*	-3.4
CCC1(C)Cc2c(sc3c2c(=O)n(C)c2nnc(SCc4ccc5c(c4)OCO5)n32)CO1 (centres undefined)	125.1	19.2	87.2*[fluorescence artefact?]	69.4*[fluorescence artefact?]	-2.4
CCOc1ccc(NC(=O)c2cc3cc4ccc(OC)cc4nc3o2)cc1	194.3	-42.6	56.0*	44.7	29.8
Cc1ccc(-n2ncc3c(=O)[nH]c(SCC(=O)N4CCCCC4)nc32)cc1	102.3	-35.8	0.4	-3.0	2.3
Cc1c(Cl)cccc1NC(=O)c1ccc(OCC(=O)NCc2ccccc2)cc1	·	-3.1	·	·	3.4
Cc1ccc(C2Nc3ccc4ccccc4c3C3=C2C(=O)CC(C)(C)C3)o1 (centres undefined)	111.8	·	1.8	0.6	·
Cc1ccc(/C=N\NC(=O)C2CN(S(=O)(=O)c3ccccc3)CCN2S(=O)(=O)c2ccccc2)cc1 (centres undefined)	·	8.1	·	·	25.6
CCOC(=O)c1cc2sc(C)cc2n1CC(=O)NCc1ccc(F)cc1	238.5*[fluorescence artefact?]	-5.8	5.4	33.9	0.6
CCCc1nnc(NC(=O)c2c(O)c3cccc4c3n(c2=O)CCC4)s1	93.1	-7.9	15.2	56.1*[fluorescence artefact?]	103.2
Cc1nc(Nc2nc(-c3ccccc3)cc(=O)[nH]2)nc2ccccc12	238.9*	·	20.0	-2.3	·
Clc1ccc(CSc2nc3ccncc3[nH]2)cc1	91.4	88.3*	1.8	4.0	-17.7
COc1ccc(C(NC(=O)c2ccccc2F)NC(=O)c2ccccc2F)cc1	·	0.4	·	·	1.6
CCN(CC)c1ccc(-c2nnc(SCC(=O)Nc3ccccc3C#N)n2-c2ccccc2)cc1	104.0	·	52.4*[fluorescence artefact?]	28.9	·
O=C(NCc1cc(Br)cc(Br)c1OC(=O)c1ccccc1[N+](=O)[O-])c1ccccc1	·	41.0	·	·	2.0
Cc1cc(C)cc(NC(=O)Cn2c(=O)oc3cc(S(=O)(=O)N4CCC(C)CC4)ccc32)c1	25.9	-5.9	88.6*[fluorescence artefact?]	53.7*[fluorescence artefact?]	76.2
Cc1nc2cc(-c3ccsc3-n3c(C)ccc3C)[nH]n2c(=O)c1Cl	97.9	88.7	59.2*	64.3*	-6.5
Cc1cccc(NC(=S)NC2CC3CCCC(C2)N3CC(C)C)c1 (centres undefined)	96.0	·	-1.5	6.6	·
CC12CCC(=O)N1C(C(=O)OCC(=O)Nc1sccc1C#N)CS2 (centres undefined)	37.0	-7.5	91.0*[fluorescence artefact?]	68.4*	-1.6
O=c1[nH]c(SCc2ccc(F)cc2)nc2c1cnn2-c1ccc(F)cc1	93.1	6.5	25.1	14.5	2.0
CCN(CC)S(=O)(=O)c1cccc(-c2nnc(SCCCC(=O)c3ccc(F)cc3)o2)c1	578.0*[fluorescence artefact?]	12.6	0.9	27.4	-2.2
CCOC(=O)C(Cc1ccccc1)NC(=O)CCc1c(C)nc2ncnn2c1C (centres undefined)	95.2	·	14.8	4.5	·
